Bioassay records from PubChem BioAssay.
ANO1 block: inhibitors of mouse TMEM16A calcium-activated chloride channel; HEK293 TMEM16A/YFP iodide influx fluorescence, ionomycin; 1.2% of 310,000 active; normalized B-score (activity score, 25-100; higher = stronger inhibition) at 10 µM; Q8BHY3;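 active = ratio plate-corrected score three or more library SD toward inhibition, starting fluorescence score within five deviations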;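 also: score derived from kinetic fluorescence span divided by baseline fluorescence per well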
KCNK3 inh: human KCNK3 channel inhibition, primary screen. O14649. CHO-KCNK3 thallium flux, FluxOR fluorescence; stronger effect = lower value. B-score at 10 µM. 0.84% of 340,000 active;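 active = B-score under library mean minus 4 SD, starting fluorescence ratio at most library mean plus 5 SD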;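 also: more negative B-score means stronger inhibition of thallium flux through KCNK3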
Target sequence (O14649 whole entry, looked up): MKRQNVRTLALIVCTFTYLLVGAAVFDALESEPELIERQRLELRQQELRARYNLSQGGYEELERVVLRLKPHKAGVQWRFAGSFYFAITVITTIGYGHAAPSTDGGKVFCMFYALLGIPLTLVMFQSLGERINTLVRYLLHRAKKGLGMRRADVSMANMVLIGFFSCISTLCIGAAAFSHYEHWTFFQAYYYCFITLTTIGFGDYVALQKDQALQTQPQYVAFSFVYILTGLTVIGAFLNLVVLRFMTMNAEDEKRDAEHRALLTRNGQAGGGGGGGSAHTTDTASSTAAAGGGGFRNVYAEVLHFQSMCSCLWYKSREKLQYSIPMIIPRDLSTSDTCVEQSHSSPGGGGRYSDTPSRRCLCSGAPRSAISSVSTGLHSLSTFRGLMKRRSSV
Kir21 block: blocks the mouse Kir2.1 inward-rectifier potassium channel; P35561; HEK293-Kir2.1, FluxOR thallium flux fluorescence; stronger effect = lower value; B-score at 10 µM; 0.85% of 310,000 active; AID 1672;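 active = fluorescence ratio B-score at or below minus 3 SD of library scores, with starting-brightness B-score within 2 SD, cut at about -4.2 in these data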;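 also: channel flux triggered by added potassium and thallium sulfate stimulus; B-score of peak minus minimum fluorescence over baseline after thallium stimulus; more negative B-score means stronger Kir2.1 block with less thallium influx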
ANO1 activ: activators or potentiators of mouse TMEM16A chloride channel | Q8BHY3 | HEK293 TMEM16A/YFP-H148Q/I152L, iodide quench fluorescence; stronger effect = lower value | B-score at 10 µM | 0.3% of 340,000 active | AID 623877;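 active = fluorescence-ratio B-score plate-corrected deviation score at least 3 library SD below zero, with starting fluorescence score within 5 deviations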;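 also: channel opened by trigger with iodide after compound preincubation; score built on the fluorescence ratio of max minus min over baseline; more negative score means more quench and so TMEM16A activation or potentiation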
KCNK9 block: human KCNK9 channel inhibition. Q9NPC2. HEK293 KCNK9, FluxOR thallium flux fluorescence; stronger effect = lower value. B-score at 10 µM. 1.2% of 310,000 active. AID 488922;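 active = ratio B-score over 3 SD below the library mean, with starting fluorescence within 5 SD of its mean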;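 also: negative B-score means less thallium flux so channel inhibition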
KCNK9 inh conf: confirmation of human KCNK9 potassium channel inhibitors | 43% of 4,900 active | shares compounds with KCNK9 block | inhibition, % at 10 µM | AID 492992 | HEK293 KCNK9 cells, FluxOR thallium flux fluorescence;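 active = thallium signal inhibited by more than 5 SD of the compound-free buffer control wells, on both duplicate plates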;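 also: 0% = assay buffer control wells without compound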
Kir2-1 spec: selectivity of KCNK9 modulators against mouse Kir2.1; shares compounds with KCNK9 block; Kir2.1 cells, FluxOR thallium flux fluorescence; inhibition, % at 10 µM; 4% of 4,900 active;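 active = thallium signal drop more than 5 SD beyond the mean of the no-compound control wells, seen in both duplicate plates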;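 also: signal is fluorescence rise after thallium addition divided by baseline fluorescence; plate controls were assay buffer only for no effect and full block by chlorpromazine control for full effect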
KCNK9 uninduced: second check of KCNK9 modulator effects in non-induced HEK293 cells; 40% of 4,900 active; inhibition, % at 10 µM; FluxOR thallium flux; shares compounds with KCNK9 block; AID 492997;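 active = thallium signal drop beyond 5 SD of the untreated control mean, on both duplicate plates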;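 also: plate controls were buffer only IC0 wells for no effect and SID17386958 at its maximal inhibitory level for full effect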
The depositor's hits bear a star; i = inactive; . = no result given. Rows were chosen to be rich in hits. Some 3.5% of all compounds tested hit in one or more screens of this group.

SMILES | ANO1 block | KCNK3 inh | Kir21 block | ANO1 activ | KCNK9 block | KCNK9 inh conf | Kir2-1 spec | KCNK9 uninduced
c1ccc(-c2ccccc2OCCOCCN2CCCCC2)cc1 | i | i | -2.05 | i | i | . | . | .
Brc1ccc(-n2cnc(-c3ccccc3)c2)cc1 | i | i | -1.68 | i | i | . | . | .
O=[N+]([O-])c1c(C(Cl)Cl)nn(-c2ccccc2)c1N1CCOCC1 | i | i | -0.17 | i | i | . | . | .
CC1(C)C(=O)OC(C(=O)c2ccccc2)C(C)(C)C1=O (configuration not stated) | i | i | 0.28 | i | i | . | . | .
COc1cccc(/C=N/NC(=O)c2nc(-c3ccccc3)cc(-c3ccccc3)n2)c1 | i | i | -0.2 | i | -8.54* | 34.0%* | i | i
OC(CSc1c(Cl)cccc1Cl)CN1CCN(c2ccc(F)cc2)CC1 (configuration not stated) | i | i | -1.27 | i | i | i | i | i
CCC(c1nnnn1C1CCCC1)N1CCN(c2cccc(OC)c2)CC1 (configuration not stated) | i | i | -0.04 | i | i | . | . | .
Cc1ccc(Cl)cc1S(=O)(=O)N1CCC(C(=O)NC2CCN(Cc3ccccc3)CC2)CC1 | i | i | 0 | i | i | . | . | .
O=C(CN1CCN(c2ccccn2)CC1)N1c2ccccc2Sc2ccc(C(F)(F)F)cc21 | i | i | 0.6 | i | i | i | i | i
CCC(=O)N(CCC(Cc1ccccc1)c1ccco1)Cc1ccco1 (configuration not stated) | i | i | -12.1* | i | -9.92* | 46.5%* | 50.0%* | 35.5%*
Cc1ccc(S(=O)(=O)N2CCC[C@H]2C(=O)Nc2ccc(F)cc2C)cc1 | . | i | . | i | . | . | . | .
O=C(c1cccc(S(=O)(=O)N2CCCCC2)c1)N(CCc1ccccc1)Cc1ccccc1 | i | i | -2.81 | i | -16.2* | 61.5%* | i | 35.5%*
CC1=C(C)CC(C(=O)NCCCN2CCCC2=O)C(C(=O)O)C1 (configuration not stated) | i | i | 1.14 | i | i | . | . | .
Cc1cccnc1Nc1nc(-c2ccccc2)cs1 | i | i | 0 | i | i | i | i | 26.0%*
Cc1ccc(NC(=O)COC(=O)c2ccco2)cc1S(=O)(=O)N1CCOCC1 | . | i | . | i | . | . | . | .
COc1cccc(CN2C(=O)CCC2(C)C(=O)NCCc2ccc(OC)c(OC)c2)c1 (configuration not stated) | i | i | -1.45 | i | i | . | . | .
Cc1ccc(C)[n+](CC(=O)c2ccc(-c3ccccc3)cc2)c1 | i | i | 1.25 | i | i | . | . | .
COc1ccc(C(C)=O)cc1CSc1nc2ccccc2c(=O)n1-c1ccccc1 | i | i | 0 | i | i | . | . | .
Cc1cc(Cl)ccc1C(=O)C1CCCN(C(=O)c2ccc3ncccc3c2)C1 (configuration not stated) | i | i | 0.24 | i | i | i | i | i
COc1ccc(CN(C)CC(=O)NC(=O)NCc2ccccc2)c(OC)c1 | i | i | -1.76 | i | i | i | i | i
CSc1ncccc1C(=O)Nc1nnc(C2CC2)s1 | i | i | -0.44 | i | i | . | . | .
O=[N+]([O-])c1ccc(N2CCN(Cc3ccc(Br)o3)CC2)cc1 | i | i | 0.87 | i | i | . | . | .
Cc1cccnc1NC(=O)C1CCN(S(=O)(=O)c2c(C)noc2/C=C/c2ccco2)CC1 | i | i | 0.24 | i | i | i | i | i
COC(=O)C1=CN(Cc2cccs2)C=C(C(=O)OC)C1c1ccc(OC)cc1OC | i | i | 0.58 | i | i | . | . | .
COc1ccccc1OCCOCCOc1ccccc1Cl | i | i | 0.14 | i | i | i | i | i
SMILES | ANO1 block | KCNK3 inh | Kir21 block | ANO1 activ | KCNK9 block | KCNK9 inh conf | Kir2-1 spec | KCNK9 uninduced
Cc1cc(C)nc(N/C(=N\S(=O)(=O)Cc2ccccc2)Nc2ccccc2Br)n1 | i | i | 1.91 | i | -9.38* | 40.5%* | i | i
CC(C)Cc1nc(N2CCN(C(=O)c3ccccc3)CC2)c(C#N)c2c1CCC2 | i | i | 0.12 | i | i | . | . | .
Clc1ccc(-c2nnc(CCc3ccccc3)o2)c(Cl)c1 | i | i | 1.56 | i | i | i | i | i
CCn1nnnc1SCC(=O)N1c2ccccc2Sc2ccccc21 | i | i | -0.52 | i | i | i | i | i
CC(=O)C(Sc1nn(C)c(=S)s1)C(=O)Nc1ccccc1 (configuration not stated) | i | i | -0.31 | i | i | . | . | .
COCCN1Cc2cccc(C(=O)NCC3CCN(CC(C)C)C3)c2C1=O (configuration not stated) | i | i | 0.01 | i | i | . | . | .
CC(/C=C1\SC(=S)N(NS(=O)(=O)c2ccccc2)C1=O)=C\c1ccccc1 | i | i | 0.06 | i | i | i | i | i
O=C(c1ccc2c(=O)n(Cc3ccccc3Cl)c(=S)[nH]c2c1)N1CCCC1 | i | i | -1.08 | i | i | . | . | .
O=C(/C=C/c1cnc2ccccc2n1)NC12CC3CC(CC(C3)C1)C2 | i | i | 0.4 | i | i | . | . | .
COc1ccc(CNC(=O)CN2CCC(NC(=O)c3ccccc3C)CC2)cc1 | i | i | 0.01 | i | i | . | . | .
CC1=N/C(=C\c2ccc([N+](=O)[O-])cc2)C(=O)N1c1ccc(F)cc1F | i | i | -0.27 | i | i | . | . | .
CCCCCNC(=O)Cc1ccc(S(=O)(=O)N2CCOCC2)s1 | i | i | 0.13 | i | i | . | . | .
CCS(=O)(=O)N1CCN(c2ccc([N+](=O)[O-])c(N3CCOCC3)c2)CC1 | i | i | -0.01 | i | i | . | . | .
CN1CCN(C(=O)c2cc(COc3c(F)cccc3F)on2)CC1c1ccccc1 (configuration not stated) | i | i | -0.52 | i | i | i | i | i
C[C@H](CO)N1C[C@H](C)[C@@H](CN(C)C(=O)Nc2ccc(C(F)(F)F)cc2)Oc2ccc(NC(=O)NC3CCCCC3)cc2C1=O | . | i | . | . | . | . | . | .
CC(Cc1cccs1)NC(=O)Nc1ccc(Cl)cc1 (configuration not stated) | i | i | -0.1 | i | i | . | . | .
Cc1onc(-c2ccccc2)c1C(=O)Nc1cccc(C#N)c1 | i | i | -0.87 | i | i | . | . | .
